Screens (PubChem)
Vif-A3F inh = qHTS for Inhibitors of Vif-A3F Interactions: qHTS. HeLa A3F-eYFP + Vif (tagged APOBEC3F with the HIV-1 protein that degrades it), YFP fluorescence increase. Potency, µM (doses to about 46.1 µM). 0.2% of 390,000 active. AID 602313, 2012; also: nearly all actives have a fitted effect of over 65% in size
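HeLa cells stably expressing A3F-eYFP plus Vif, plated and incubated overnight at 37 deg C, then exposed to compounds overnight at 37 deg C. Blocked degradation read as raised yellow fluorescence (Ex 488/Em 500-530).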
Epigenetic reg = Quantitative High-Throughput Screen for Regulators of Epigenetic Control. murine LDR cells, GFP reporter derepression, 30 h. Potency, µM (doses to about 53.9 µM), most hits filed as activators. 0.2% of 280,000 active. AID 1865, 2009; also: nearly all actives have a fitted effect of over 60% in size
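GFP-positive cell count by laser-scanning cytometry (objects 20–120 um) after 30 h, 37 C compound exposure of murine LDR cells; reporter is CMV-GFP integrated at a silenced locus, inducible by HDAC or DNMT inhibitors.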
GLS inhibitor = qHTS for Inhibitors of Glutaminase (GLS). Potency, µM (doses to about 45.5 µM), hits mostly inhibitors. 0.21% of 410,000 active. GLS enzymatic activity, qHTS titration
Target sequence (O94925 whole entry, looked up): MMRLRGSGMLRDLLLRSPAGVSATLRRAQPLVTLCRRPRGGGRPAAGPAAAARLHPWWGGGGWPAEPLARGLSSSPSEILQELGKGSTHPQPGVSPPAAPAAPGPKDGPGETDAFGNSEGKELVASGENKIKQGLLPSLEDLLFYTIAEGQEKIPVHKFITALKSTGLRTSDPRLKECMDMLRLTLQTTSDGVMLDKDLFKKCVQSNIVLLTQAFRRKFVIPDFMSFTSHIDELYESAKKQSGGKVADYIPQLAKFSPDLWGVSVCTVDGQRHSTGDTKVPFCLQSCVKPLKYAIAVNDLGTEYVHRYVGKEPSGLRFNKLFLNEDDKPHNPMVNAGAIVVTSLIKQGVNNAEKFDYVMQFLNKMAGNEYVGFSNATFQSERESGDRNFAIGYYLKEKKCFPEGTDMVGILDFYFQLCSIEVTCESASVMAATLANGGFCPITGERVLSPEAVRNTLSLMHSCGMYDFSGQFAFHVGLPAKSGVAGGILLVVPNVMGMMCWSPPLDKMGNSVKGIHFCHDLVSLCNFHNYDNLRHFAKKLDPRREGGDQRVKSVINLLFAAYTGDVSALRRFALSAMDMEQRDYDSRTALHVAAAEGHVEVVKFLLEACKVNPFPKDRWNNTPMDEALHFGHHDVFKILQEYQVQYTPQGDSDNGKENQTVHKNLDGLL
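Compounds were pin-transferred onto hKGA, after which L-glutamine (1 mM solution) and a detection mix of glutamate oxidase, HRP and Amplex Red were added. Initial and 30 min RT fluorescence reads were collected.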
Vif-A3G inh = qHTS for Inhibitors of Vif-A3G Interactions: qHTS. DNA dC->dU-editing enzyme APOBEC-3G (Homo sapiens), Q9HC16. HeLa A3G-eYFP + Vif (tagged APOBEC3G with the HIV-1 protein that degrades it), YFP fluorescence, overnight. Potency, µM (highest dose often 46.1 µM), most hits filed as inhibitors. 0.076% of 410,000 active; also: nearly all actives have a fitted effect of over 60% in size
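Read-out is eYFP fluorescence (Ex 488/Em 500-530) from Vif-expressing HeLa A3G-eYFP cells; more signal means A3G escaped Vif-mediated degradation. Cells plated overnight, compound pinned in, incubated overnight at 37 deg C.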
PINK1 modulator = A Quantitative High throughput Screen to Identify Chemical Modulators of PINK1 Expression; AID 624263, 2012; 0.2% of 410,000 active; Potency, µM (top dose mostly 76.6 µM), usual class: activators; PINK1 immunofluorescence, high-content cytometry, 24 h; active = well fitted activation curve with a large enough effect; inconclusive = small, poorly fitted or top-dose-only effect; cell line not stated here; also: nearly all actives have a fitted effect of over 65% in size
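Fluorescence from anti-PINK1 antibody, together with nuclear and cell stains, was scanned on a laser-scanning cytometer. Before staining, stable-line cells were incubated 24 hours with compounds at 5 concentrations; primary antibody 12 h at 10 degrees C.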
Large screens that a line does not name were inactive. Rows were chosen to be rich in hits. Some 0.7% of all compounds tested hit in one or more screens of this group. Unless noted, calls follow the shape of the dose curve; as a rule, active = well fitted curve in the direction sought with a large enough effect; inconclusive = small, poorly fitted or top-dose-only effect, or another doubt; inactive = no such curve, though single readings can be large; an effect the other way counts as inactive or inconclusive.

O=C1CC(C(=O)N2CCOc3ccc(CN4CCC(Oc5cccnc5)CC4)cc3C2)c2ccccc21 (stereo not drawn)	none (no result: Vif-A3F inh, Epigenetic reg, GLS inhibitor, Vif-A3G inh)
Nc1nc(-c2ccc(Cl)cc2)nnc1-c1ccc(Br)cc1	Vif-A3F inh inconclusive, Epigenetic reg inconclusive, PINK1 modulator 44.7µM
COc1ccc(Cl)cc1NC(=O)c1cccc([N+](=O)[O-])c1O	PINK1 modulator 22µM (no result: Epigenetic reg)
CC(=O)OCC1=C(C(=O)O)N2C(=O)[C@@H](NC(=O)CSc3ccncc3)[C@H]2SC1	GLS inhibitor 18µM
CSc1nsc(/C=C/Nc2ccc(O)cc2C)c1C#N	Vif-A3F inh 10µM, Epigenetic reg inconclusive, Vif-A3G inh inconclusive
CC(C)OC(=O)c1c2c(n3ccccc13)C(=O)c1ccccc1C2=O	Vif-A3F inh inconclusive, Epigenetic reg 10µM, Vif-A3G inh inconclusive
CN1C(=O)c2cccc(NCCCN3C(=O)c4ccccc4C3=O)c2C1=O	Vif-A3F inh 25.1µM, Epigenetic reg inconclusive, PINK1 modulator 7.08µM
CSc1ccccc1C(=O)Nc1ccccc1C(=O)NC(C)C	GLS inhibitor 31.6µM
CC(C)Cc1nc2cc(NS(=O)(=O)N(C)C)cc(C(=O)N3CCOc4ccccc4C3)c2n1C	none (no result: Vif-A3F inh, Epigenetic reg, GLS inhibitor, Vif-A3G inh)
CCCC(=O)Nc1nnc(SCC)s1	none
CCc1ccc(S(=O)(=O)/N=C2\C=C(Nc3ccc(O)cc3)C(=O)c3ccccc32)cc1	GLS inhibitor 4.47µM (no result: Epigenetic reg)
COC(=O)[C@@H]1CCCN1C(=O)c1c(OC)cc(=O)n2c1CCN(Cc1ccc3c(c1)OCCO3)CC2	none (no result: Vif-A3F inh, Epigenetic reg, GLS inhibitor, Vif-A3G inh)
OCC1CCCN(c2nc3cc4c(cc3cc2CNCc2cccc(C(F)(F)F)c2)OCO4)C1 (stereo not drawn)	none (no result: Vif-A3F inh, Epigenetic reg, GLS inhibitor, Vif-A3G inh)
CC1(C)CC(=O)C2=C(C1)OC(N)=C(C#N)C2c1ccccc1 (stereo not drawn)	none
CC(=O)Nc1ccc(S(=O)(=O)Nc2nc3ccccc3nc2N2CCCCCC2)cc1	none
N#Cc1ccsc1NC(=O)c1ccc(Cl)c([N+](=O)[O-])c1	PINK1 modulator 32µM
COC(=O)c1cc(NC(=O)c2cccc(C(F)(F)F)c2)c(=O)oc1C	none
COc1cccc(C2(CC(=O)N3CCN(c4ccccn4)CC3)CC(=O)N(C3CCCC3)C2=O)c1 (stereo not drawn)	none (no result: Vif-A3F inh, Epigenetic reg, GLS inhibitor, Vif-A3G inh)
Cc1ccc(-n2c(C)nc3ncnc(-c4ccccc4)c32)cc1	none
O=c1[nH]c(=O)n(-c2ccc(F)cc2)c2c1C(C(F)(F)F)(C(F)(F)F)N=C(c1ccc(F)cc1)N2	PINK1 modulator 10µM
Cc1ccn2c(NC3CCCCC3)c(-c3cccc(SC4CCCCC4)c3)nc2c1	PINK1 modulator 20µM (no result: Epigenetic reg)
Oc1[nH]c(N=C2N=c3ccccc3=N2)c2ccccc12	Epigenetic reg 13µM
O=C(CCc1nnc2n(Cc3ccc(Cl)cc3)c(=O)c3ccccc3n12)N1CCN(c2ccccn2)CC1	GLS inhibitor 11µM (no result: Epigenetic reg)
CCN(CC)C1CCN(C(=O)c2cnn(-c3nccc(-c4ccccc4OC)n3)c2-c2ccco2)C1 (stereo not drawn)	none (no result: Vif-A3F inh, Epigenetic reg, GLS inhibitor, Vif-A3G inh)
CCOC(=O)c1ccc(NC(=S)NCCC2=CCCCC2)cc1	PINK1 modulator 32µM
CO[C@H]1[C@H](NC(=O)c2ccco2)c2ccccc2C12CCN(Cc1cnc(N(C)C)s1)CC2	none (no result: Vif-A3F inh, Epigenetic reg, GLS inhibitor, Vif-A3G inh)
CCc1ccc(C(=O)c2cn(CC(=O)Nc3ccc(OC)c(Cl)c3)c3nc(C)ccc3c2=O)cc1	Epigenetic reg 15.8µM
CCN(CC)C(=O)Cn1c(C)c(/C=C/c2cc[n+](C)cc2)c2ccccc21	Vif-A3F inh inconclusive, Vif-A3G inh 7.94µM (no result: Epigenetic reg)
CN(C)c1ccc(/C=C/c2cc(/C=C/c3ccc(N(C)C)cc3)c3ccccc3n2)cc1	Vif-A3G inh 2.82µM (no result: Vif-A3F inh, Epigenetic reg, GLS inhibitor)
COc1cc(OC)c(/C=C/c2cc3ccccc3c[n+]2C)c(OC)c1	PINK1 modulator 11.2µM (no result: Vif-A3F inh, Epigenetic reg, GLS inhibitor)
CCOC(=O)C1=C(O)c2ccccc2C(=O)/C1=C\c1ccc(CC)cc1	Vif-A3F inh 22.4µM, Epigenetic reg inconclusive, Vif-A3G inh inconclusive
O=S(=O)(Nc1nc2ccccc2nc1N1CCc2ccccc2C1)c1ccc(Cl)cc1	PINK1 modulator 16µM
CCOc1ccc(NC(=O)Cn2cc(C(=O)c3ccc(CC)cc3)c(=O)c3ccc(C)nc32)cc1	none
Cc1cc(=O)oc2cc(OCC(=O)N3c4ccccc4CC3C)ccc12 (stereo not drawn)	Vif-A3G inh 3.98µM
S=C(Nc1cccc2ccccc12)NN1CCCCCC1	Vif-A3F inh 22.4µM (no result: Epigenetic reg)
